Source: PubChem
Compounds with a hit are over-represented: about 17% of the library has one in this group of screens.
HepG2 tox: kills HepG2 cells in TGF-b inhibitor counter-screen; HepG2 CAGA-GFP viability, ATP luminescence, 18 h; Potency, µM (top dose mostly 46.1 µM), without a hit: at the top dose activity change, negative = cytotoxicity, actives largely listed as cytotoxic; 0.76% of 410,000 active
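HepG2 CAGA-GFP cells (1000/well, DMEM with 1% FBS) received compound, then TGF-beta at 500 pg/mL final, and were incubated 18 hours at 37 degrees C. Viability was read by CellTiter-Glo luminescence. Media-only wells were set as complete cell-killing and DMSO as no toxicity.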
ATXN2 expr inh: ATXN2 expression inhibition | Potency, µM (doses to about 57 µM), for the others: at the highest dose activity change, negative = inhibition, hits mostly inhibitors | 0.72% of 360,000 active | HEK-293 ATXN2-luciferase reporter, luminescence, 24 h | AID 1745845; note: % is set by controls: 0 for no effect and ±100 for the full control effect; nearly all actives have a fitted effect of over 55% in size
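qHTS (up to 57 uM final) was run with 24 h compound exposure of reporter cells at 37 °C. Each well was multiplexed: SteadyGlo luminescence measured ATXN2-luciferase expression after a fluorogenic Gly-Phe-AFC viability readout (25 uM final).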
TDP1 cell CPT: DT40-hTDP1 cell growth loss with CPT; chicken DT40 Tdp1-/-;hTDP1 cells + 20 nM CPT, ATP luminescence, 48 h; 12% of 420,000 active; Potency, µM (top dose mostly 46.2 µM), without a hit: at the top dose activity change, negative = growth inhibition, most hits filed as inhibitors; note: % is set by controls: 0 for no effect and ±100 for the full control effect; nearly all actives have a fitted effect of over 55% in size
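Chicken DT40 Tdp1-/- cells complemented with human TDP1, 400 cells/well, exposed to compounds plus 20 nM camptothecin for at least 48 h at 37 C; viability read as ATP content by CellTiter-Glo luminescence.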
TGFb inhibitor: TGF-b pathway inhibition | 1.2% of 410,000 active | Potency, µM (titrated, usually from 46.1 µM), inactives show top-dose activity, negative = inhibition, usual class: inhibitors | HepG2 CAGA-GFP TGF-b/SMAD3 reporter, GFP fluorescence, 18 h; TGF-beta stimulated, 500 pg/mL final | AID 588855; note: % is set by controls: 0 for no effect and ±100 for the full control effect; nearly all actives have a fitted effect of over 65% in size
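Inhibition was scored as loss of TGF-beta-induced (500 pg/mL final, 18 hours, 37 degrees C) GFP in HEPG2 cells carrying a CAGA-GFP reporter, in DMEM with 1% FBS. Well GFP was summed per cell; Activity was normalised to unstimulated and stimulated DMSO wells, then concentration-response fitting.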
TDP1 cell noCPT: qHTS for Inhibitors of human tyrosyl-DNA phosphodiesterase 1 (TDP1): qHTS in cells in absence of CPT | 15% of 420,000 active | DT40 Tdp1-/- hTDP1 cells, no CPT, ATP luminescence, 48 h | Potency, µM (doses to about 46.2 µM), inactives show at the highest dose activity change, negative = growth inhibition, actives largely listed as inhibitors | AID 686978, 2013; note: % is set by controls: 0 for no effect and ±100 for the full control effect; nearly all actives have a fitted effect of over 55% in size
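DT40 Tdp1-/-;hTDP1 cells, no CPT (DMSO vehicle only), 400 cells/well; compounds pin-transferred; ≥48 hr, 37 °C; CellTiter-Glo 30 min RT dark, luminescence read.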
ATXN viability: viability counter-screen for ATXN expression inhibitors; S2 cells (HEK-293 line with an ATXN2-luciferase reporter) viability, CellTiter-Fluor protease fluorescence, 24 h; 0.49% of 400,000 active; Potency, µM (titrated, usually from 56.7 µM), most hits filed as cytotoxic; note: nearly all actives have a fitted effect of over 40% in size
* marks the source's active call; other numbers are inactive results; i = inactive; ? = inconclusive; / = no result given; ! = not active in a repeat. Calls come from the whole dose curve; as a rule, active = well fitted curve in the direction sought with a large enough effect; inconclusive = small, poorly fitted or top-dose-only effect, or another doubt; inactive = no such curve, though single readings can be large; an effect the other way counts as inactive or inconclusive. Potency is the fitted concentration of half-maximal effect.

SMILES	HepG2 tox	ATXN2 expr inh	TDP1 cell CPT	TGFb inhibitor	TDP1 cell noCPT	ATXN viability
CCN(CC)C(=S)Nc1c(C)n(C)n(-c2ccccc2)c1=O	16.0%	-27.4%	17.6%	9.5%	5.2%	i
CCC(C)C(NC(=O)OC(C)(C)C)C(=O)NC(C(=O)NC(C)C(N)=O)C(C)C (stereo not given)	27.7%	/	-28.1%	-3.8%	-4.4%	i
O=C(Nc1nc(-c2ccc([N+](=O)[O-])cc2)cs1)c1c(F)cccc1F	-9.6%	/	-2.9%	0.0%	4.61µM*	i
CC(C)(C)c1ccc(-c2nnc(SCCC#N)n2C2CCCC2)cc1	-14.7%	-29.4%	18.4µM*	?	18.4µM*	i
Cn1cccc1C1NC(=O)c2c(sc3c2CCC(C(C)(C)C)C3)N1 (stereo not given)	-23.7%	6.0%	-29.7%	-9.4%	18.4µM*	i
O=CNc1cc(-c2ccccc2)cn2c(-c3ccc(F)c(Cl)c3)cnc12	1.5%	-3.9%	23.1µM*	-18.8%	23.1µM*	i
COc1ccc(/C=C(\C#N)C(=O)OCC(=O)NCc2ccco2)cc1	-14.7%	-14.5%	12.2%	4.1%	2.3%	i
COc1ccc(-c2sc(N)nc2-c2ccccc2)cc1	-22.4%	/	?	-6.4%	?	/
O=C(CSC1=Nc2ccccc2C2=NC(c3ccccc3)C(=O)N12)NC1CCCCC1 (stereo not given)	0.0%	5.8%	-8.6%	-14.4%	-14.3%	i
Cc1nc(SCC(=O)N2c3ccccc3NC(=O)CC2C)c2c(C)c(C)sc2n1 (stereo not given)	-14.9%	-2.3%	?	-20.5%	?	i
Cc1ccc(NC(=O)CN2C(=O)c3cccnc3Sc3ccccc32)c(Br)c1	-9.6%	/	?	/	?	/
O=[N+]([O-])c1ccccc1C(=Nc1ccccc1)c1c(O)cc(O)cc1O	0.2%	/	?	-2.7%	18.4µM*	i
O=c1c2sc3nc(N4CCOCC4)c4c(c3c2ncn1C(c1ccccc1)c1ccccc1)CCCC4	1.2%	/	?	-8.2%	?	i
CCNS(=O)(=O)c1ccc(CCC(=O)NC2CCCC2)cc1	0.1µM*	11.5%	-2.2%	-7.3%	-25.3%	i
Cc1ccc(S(=O)(=O)c2cc(C)cc(S(=O)(=O)Nc3ccc(C(=O)O)cc3)c2C)cc1	15.4%	9.7%	14.2%	0.0%	0.9%	i
CC(C)C(NS(=O)(=O)c1cccs1)C(=O)N1CCC(C(N)=O)CC1 (stereo not given)	2.8%	2.2%	-3.2%	17.9%	18.0%	i
CCN(CC)CCCNC(=O)Cn1c(-c2cccs2)cc2cc(Cl)ccc21	-70.3%	?	?	?	20.6µM*	?
Cc1sc2ccccc2[n+]1CC(=O)O	12.1%	0.5%	-9.3%	-3.2%	-6.7%	i
O=C(COC(=O)/C=C/C(=O)OCC(=O)NC12CC3CC(CC(C3)C1)C2)NC12CC3CC(CC(C3)C1)C2	-45.1%	?	13µM*	0.0%	14.6µM*	/
COc1cccc(C2=C(C(C)=O)Sc3nnc(C4CCCCC4)n3N2C(C)=O)c1	-53.3%	/	7.31µM*	?	11.6µM*	/
CC(C)C[C@H]1CN=C(Nc2ccccc2)N1CC1CCC(C(C)(C)C)CC1 (stereo not given in full)	-108.7%	?	5.8µM*	?	6.51µM*	22.4µM*
Cc1ccc(-n2ncc3c(NC(C)c4ccccc4)ncnc32)cc1 (stereo not given)	-36.2%	79.6%	?	29.2%	?	i
CC1=NN(c2ccccc2)C(=O)C1N=Nc1ccc(N)cc1 (stereo not given)	-40.8%	2.6%	14.6µM*	-21.0%	10.3µM*	?
Cc1ccc2cc(CCNC(=O)c3cccc([N+](=O)[O-])c3)c(=O)[nH]c2c1	3.1%	/	20.6µM*	6.2%	20.6µM*	?
Cc1cc(C(=O)Cn2nc(C(=O)O)c3ccccc3c2=O)c(C)n1-c1ccc(F)cc1	-20.3%	36.5%	29.1µM*	-6.0%	?	i
SMILES	HepG2 tox	ATXN2 expr inh	TDP1 cell CPT	TGFb inhibitor	TDP1 cell noCPT	ATXN viability
Cc1ccc(C(=O)O)cc1S(=O)(=O)Nc1ccccc1C(=O)NC1CC1	13.8%	5.2%	13.4%	23.9%	2.7%	i
CN(C)CCc1cc2c(c3c1ccc1ccccc13)OCO2	-102.8%	/	20.6µM*!	?	20.6µM*!	?
CC1CCCN(c2nc(-c3cccnc3)nc3scc(-c4ccccc4)c23)C1 (stereo not given)	7.8%	0.8%	?	-18.6%	18.4µM*	i
O=C(Nc1cccc(S(=O)(=O)NC2=NCCCCC2)c1)c1ccc(Cl)cc1	-22.8%	-14.0%	23.1µM*	-34.8%	11.6µM*	?
O=c1[nH]c(C2CCN(S(=O)(=O)c3ccc(S(=O)(=O)NC4CC4)cc3)CC2)nc2c1nnn2Cc1ccccc1	-7.8%	23.7%	-3.7%	-12.1%	-17.8%	i
CCCCC1(Br)C(=O)N(c2ccccc2)N(c2ccccc2)C1=O	6.8%	-23.5%	?	-16.7%	16.4µM*	i
O=C(O)CCCNC(=O)CCCn1nnc2ccccc2c1=O	1.9%	5.6%	-1.0%	12.1%	12.4%	i
CCOc1ccc(-n2c(=O)c3sc4ccccc4c3n(Cc3cccc(C)c3)c2=O)cc1	-18.7%	-2.3%	1.1%	-20.5%	-28.6%	i
COc1ccccc1-n1c(-c2ccc(Cl)cc2)c[nH]c1=S	-0.9%	/	23.1µM*	-7.5%	20.6µM*	?
Cc1cccc(NC(=O)c2ccc(OCc3c(C)noc3C)cc2)c1C	-17.9%	-5.7%	?	0.7%	?	i
CC(=O)Nc1ccc(-c2ccnc3c2CC(C(=O)NCC2CCOCC2)O3)cc1 (stereo not given)	-5.5%	15.2%	4.61µM*	-5.6%	4.11µM*	i
Cc1cc(NC(=O)CSc2nc(C(C)C)nc3c2c(=O)n(C)c(=O)n3C)no1	-6.2%	-11.9%	16.4µM*	0.7%	16.4µM*	i
CC1=C(C(=O)OC2CCCC2)C(c2ccc(C)o2)C2=C(CC(c3cccs3)CC2=O)N1 (stereo not given)	11.0%	-26.9%	?	?	16.4µM*	i
O=C(CSc1nnc(-c2ccc(Br)cc2)n1C1CCCCC1)N1CCCC1	-15.3%	-26.4%	?	4.6%	23.1µM*	i
COc1ccc(NC(=O)c2cccnc2Nc2ccc(OC)cc2)cc1	-11.1%	5.1%	16.4µM*	8.6%	?	?
